Screening data (PubChem BioAssay)
Shown are actives, neighbours in structure and some others; about 11% of the full set was active somewhere.
USP30 inh: inhibitors of human USP30 deubiquitinase; purified USP30, Ub-rhodamine cleavage fluorescence; inhibition, % at 25 µM; actives 5.3% (n = 47,000)
USP28 inh: inhibitors of human USP28 deubiquitinase | actives 3% (n = 47,000) | Ubiquitin carboxyl-terminal hydrolase 28 (Homo sapiens), Q96RU2 | purified USP28, Ub-rhodamine cleavage fluorescence, 30 min | inhibition, % at 25 µM
Target sequence (Q96RU2 whole entry, looked up): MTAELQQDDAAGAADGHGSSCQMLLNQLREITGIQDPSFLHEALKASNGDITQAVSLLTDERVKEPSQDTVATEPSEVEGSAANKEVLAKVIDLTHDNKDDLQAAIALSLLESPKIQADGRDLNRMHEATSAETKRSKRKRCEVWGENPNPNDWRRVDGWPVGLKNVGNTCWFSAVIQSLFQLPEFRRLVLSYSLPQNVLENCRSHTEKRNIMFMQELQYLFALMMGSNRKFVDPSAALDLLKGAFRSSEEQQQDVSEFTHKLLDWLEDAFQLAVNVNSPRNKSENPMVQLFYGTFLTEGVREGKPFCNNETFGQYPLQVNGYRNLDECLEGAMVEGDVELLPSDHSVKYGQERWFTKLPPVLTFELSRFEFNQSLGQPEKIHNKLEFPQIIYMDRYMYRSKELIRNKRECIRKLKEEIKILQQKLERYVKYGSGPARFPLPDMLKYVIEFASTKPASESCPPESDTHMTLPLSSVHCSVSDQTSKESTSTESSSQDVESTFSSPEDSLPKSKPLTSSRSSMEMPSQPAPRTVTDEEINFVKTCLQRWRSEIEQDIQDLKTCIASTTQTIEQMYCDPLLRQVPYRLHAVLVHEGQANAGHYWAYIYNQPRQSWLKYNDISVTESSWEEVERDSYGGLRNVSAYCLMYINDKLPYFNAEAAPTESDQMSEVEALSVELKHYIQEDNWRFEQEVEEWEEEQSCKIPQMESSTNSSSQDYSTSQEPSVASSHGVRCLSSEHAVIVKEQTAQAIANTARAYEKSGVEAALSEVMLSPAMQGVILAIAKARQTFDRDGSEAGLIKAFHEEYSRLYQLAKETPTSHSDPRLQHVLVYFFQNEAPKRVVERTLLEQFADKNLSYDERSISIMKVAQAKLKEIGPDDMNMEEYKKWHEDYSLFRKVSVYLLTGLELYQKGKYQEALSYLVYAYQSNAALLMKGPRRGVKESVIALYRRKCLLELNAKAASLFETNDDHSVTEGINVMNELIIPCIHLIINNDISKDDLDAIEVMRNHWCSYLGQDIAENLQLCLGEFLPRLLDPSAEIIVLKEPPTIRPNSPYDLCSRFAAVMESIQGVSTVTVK
USP17 block: inhibitors of human USP17 deubiquitinase; Ubiquitin carboxyl-terminal hydrolase 17-like protein 5 (Homo sapiens), A8MUK1; purified USP17, Ub-rhodamine cleavage fluorescence, 3 h; inhibition, % at 50 µM; actives 6.5% (n = 47,000); AID 1645855, 2021
OTUD3 block: inhibitors of human OTUD3 deubiquitinase | OTU domain-containing protein 3 (Homo sapiens), Q5T2D3 | purified OTUD3, Ub-rhodamine fluorescence, 2 h | inhibition, % at 25 µM | actives 0.7% (n = 47,000) | AID 1645858, 2021
Active calls of the source: *; i = inactive; / = not tested or not shown. No stated cut-off is given here; in the data, active means inhibition above about 30%; inactive means the rest.

SMILES	USP30 inh	USP28 inh	USP17 block	OTUD3 block
Cc1cccc(OCC(=O)Nc2ccc3c(c2)CCC(=O)N3Cc2ccccc2)c1	31.2*	15.5	16.1	11.7
COc1ccccc1NS(=O)(=O)c1cccc(C(=O)N2CCCCCC2)c1	36.1*	13.1	4.7	5.0
O=C(CSc1nnnn1-c1ccc(O)cc1)N1CCN(c2ccccc2)CC1	-3.4	2.2	-12.3	-4.6
Cc1ccc(C(=O)NCCC(c2ccccc2)c2ccccc2)o1	19.6	31.1*	26.2	19.4
O=C(NCCN1CCOCC1)c1nc2c(o1)CN(CC1CC1)C2	-25.3	-9.7	-13.5	-13.3
CCn1c(SCC(=O)N2CCc3ccccc32)nnc1-c1ccc(C)c(Cl)c1	20.8	8.3	32.6*	7.9
COc1ccccc1-n1c(C)c(C)c2c1ncn1nc(-c3ccccn3)nc21	-2.0	4.1	3.5	-1.7
Cc1cccc(N2CCN(C(=O)c3nnn(-c4ccc(F)cc4)n3)CC2)c1	25.0	56.0*	13.7	16.3
COC(=O)c1ccc(NC(=O)CSc2nnc(-c3ccc(O)cc3)n2Cc2ccco2)cc1	84.0*	21.8	20.9	9.4
CCn1c(SCC(=O)N2CCc3ccccc32)nnc1-c1ccc2c(c1)OCCO2	74.2*	4.1	57.9*	27.8
c1ccc(-c2cc(NC3CC3)nc(-c3ccncc3)n2)cc1	-66.1	-5.5	-8.0	-10.0
COc1cc(=O)n2c(c1C(=O)Nc1ccc(F)c(C)c1)CCCC2	-11.4	-4.9	-12.7	-10.6
CCOc1ccc(-c2nnc(-c3cnc4onc(C5CCCC5)c4c3)o2)cc1	1.0	0.0	2.1	3.9
CCC(C)NC(=O)Cn1c(=O)[nH]c2c(-c3ccccc3)c[nH]c2c1=O (stereo not drawn)	/	/	38.0*	2.8
c1ccc2c(c1)cnn1c(-c3ccncc3)nnc21	-2.7	-5.3	18.8	-0.1
Cc1c(CC(=O)NCC(C)C)c(=O)oc2cc3c(cc12)CCC1(CCCCC1)O3	-105.5	6.7	35.7*	21.9
CCCCC/C=C/c1c(O)cc(CC=C(C)C)c(O)c1C=O	-27.6	22.7	18.5	2.8
CC(NCCc1ccc(Cl)cc1)c1nc2scc(-c3ccccc3)c2c(=O)[nH]1 (stereo not drawn)	-24.4	-3.7	35.0*	-8.2
Cc1ccc(NC(=O)c2cccc(-c3nc(-c4ccccc4)no3)c2)nc1	25.7	19.4	35.3*	8.1
COc1ccc(NC(=O)CS(=O)c2ccc(Cl)c(Cl)c2)cc1 (stereo not drawn)	46.9*	11.2	4.8	12.9
CC1CN(C(=O)c2cccn(Cc3c(Cl)cccc3Cl)c2=O)CC(C)O1 (stereo not drawn)	16.9	7.4	0.5	13.1
COc1ccc2[nH]c(C(=O)N(Cc3ccccn3)Cc3ccccn3)cc2c1	-7.4	0.8	43.6*	-2.8
COC(=O)c1ccc(COC(=O)C2COc3ccccc3O2)cc1 (stereo not drawn)	1.9	2.1	0.1	1.1
Cc1cccc(Cn2cc(S(=O)(=O)N3CCCCC3)ccc2=O)c1	16.5	14.1	11.5	16.7
CN(C)S(=O)(=O)c1cccc(NC(=O)c2cc(F)cc(F)c2)c1	24.5	18.9	12.6	6.2
SMILES	USP30 inh	USP28 inh	USP17 block	OTUD3 block
COc1cccc(OC)c1C(=O)N1CCN(C(=O)C2CC2)CC1	18.5	8.8	11.2	12.3
N#Cc1cccc(NC(=O)C(Cc2c[nH]c3ccccc23)NC(=O)c2cccs2)c1 (stereo not drawn)	33.3*	18.8	21.5	-1.4
CC1CCN(Cc2nnc(-c3cn(CC(=O)N4CCCCCC4)c4ccccc34)o2)CC1	-6.5	-12.3	-7.7	-12.9
O=C(COc1ccc(-n2cnnn2)cc1)Nc1ccc(F)c(Cl)c1	28.0	17.5	42.1*	2.9
Cc1nnn(C23CC4CC(CC(C(=O)Nc5ccc6c(c5)OCO6)(C4)C2)C3)n1	0.0	9.3	16.2	0.7
CC(C)CN1CCC(c2nc3ccc(F)cc3c(=O)[nH]2)CC1	13.6	5.0	12.1	13.0
COc1ccc(-c2cc(-c3nnc(CSc4nc5ccccc5n4C)o3)c3ccccc3n2)cc1OC	0.5	16.7	57.7*	19.8
Cc1cccc(CN2CCC3(CC2)CCN(c2cncnc2)C3=O)n1	-4.7	0.7	-10.3	1.7
COc1c(O)cc2cc(C)oc(=O)c2c1O	35.8*	7.9	6.6	18.7
CCc1cc(C2CCCN2C(=O)C23CC4CC(CC(C4)C2)C3)on1 (stereo not drawn)	14.5	-4.9	5.1	2.9
O=S(=O)(c1ccc(-c2ccco2)cc1)C1CCN(CCc2ccccn2)CC1	-50.8	-12.1	30.7*	-8.4
c1ccc(-c2cc3nc(NCc4ccncc4)ccn3n2)cc1	3.7	1.4	-16.0	0.3
O=C(/C=C/c1ccc(F)cc1)Nc1ccc2c(c1)OCCO2	19.8	86.2*	7.0	2.4
CC(=O)c1cc2c(cc1NC(=O)c1oc3c(c1C)-c1[nH]ncc1CC3)OCO2	-33.9	9.6	42.6*	-0.3
Cc1cccc(C(=O)NCc2nc3ccccc3n2Cc2ccccc2C)c1	-11.7	2.7	59.2*	2.4
Cc1cn2c3c(=O)n(C)c(=O)n(C)c3nc2n1Cc1cccc2ccccc12	48.5*	10.0	7.4	5.6
Cc1nn(-c2ccccc2)c(C)c1C(=O)OCC(=O)Nc1cccc(Br)c1	-6.4	81.0*	-15.4	5.4
COc1cccc(C(=O)Nc2ccc3nc(N4CCN(c5ncccn5)CC4)cc(C)c3c2)c1OC	85.2*	23.8	59.4*	18.2
Cc1cc(N2CCN(c3ncccn3)CC2)nc2ccc(NC(=O)c3ccco3)cc12	57.5*	67.9*	67.2*	27.5
Cc1ccc(C(=O)OC(c2ccccc2)c2nccc3ccccc23)cc1 (stereo not drawn)	17.0	12.9	5.8	15.1
CC(=O)c1sc(NC(=O)c2ccccc2-c2ccc(C(F)(F)F)cc2)nc1C	38.5*	17.2	64.5*	16.7
Cc1c(Cl)cccc1NS(=O)(=O)c1ccc(N2CCCCS2(=O)=O)cc1	39.9*	4.7	26.3	-11.1
Cc1cc(O)c2c3c(c(O)cc2c1)C(=O)c1c(O)cccc1C3=O	-17.0	72.8*	63.2*	66.8*
O=C(NCCc1ccccc1)c1nc(-c2ccc3cc[nH]c3c2)no1	7.0	6.3	48.2*	-1.7
O=C(COC(=O)c1ccccc1OCc1ccccc1)Nc1cccc2ccccc12	48.7*	30.3*	22.7	21.9
Cc1ccc(NC(=O)c2ccn(COc3ccc(F)cc3)n2)nc1	8.0	9.6	59.9*	-6.2
O=C(NCCc1ccc(F)cc1)c1csc2c1CCCC2	15.0	21.8	4.8	15.8
COc1ccc(NC(=O)c2ccnc(Nc3cccc(OC)c3)c2)cc1	7.3	10.9	32.1*	-0.3
